In the library only some 3% were active in any assay of this set; here they are far more common.
LDHA inh – LDHA (human) enzyme inhibition. P00338. purified LDHA, NADH/diaphorase-resazurin fluorescence; hits give low values. activity change, % (values are at about 110 or 230 µM). 480,000 tested, 0.15% active; in the data active = activity change below about -30%; inconclusive = mostly about -25% to -30%
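Human LDH5 at 2 nM final in Tris HCl pH 7.4 with 0.06 mM NADH and 0.2 mM pyruvate, reacted 5 minutes at room temperature. Remaining NADH coupled via diaphorase/resazurin; resorufin fluorescence read at 0 and 20 minutes, normalized to enzyme-free and DMSO wells.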
ClpP mod – qHTS Assay for Activators of ClpP | Potency, µM (doses to about 57.5 µM) | AID 651965, 2013 | ATP-dependent Clp protease proteolytic subunit (Bacillus subtilis (strain 168)), P80244 | purified B. subtilis ClpP, FRET peptide cleavage, 20 min | 340,000 tested, 1.9% active; active = well fitted falling curve with a large enough effect; inconclusive = small, poorly fitted or top-dose-only effect; inactive = no such curve, though single readings can be large or run the other way; note: the source files actives as falling curves though it sought activators and does not explain the sign; nearly all actives have a fitted effect of over 65% in size
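Purified B. subtilis ClpP, 10 microg/mL final in Tris/HCl pH8 with KCl, BSA, glycerol and Tween-20, cleaved an Abz/nitrotyrosine-quenched decapeptide. Fluorescence (ex 320, em 430) was read at 0 and 20 min at room temperature. Delta was normalized to 5.8 microM ADEP and DMSO/no-enzyme controls.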
12-LOX inh – ALOX12 (human) lipoxygenase inhibition | purified 12hLO, xylenol orange hydroperoxide absorbance | Potency, µM (titrated, usually from 108 µM), hits mostly inhibitors | 580,000 tested, 1.1% active | AID 1671190; active = well fitted inhibition curve with a large enough effect; inconclusive = small, poorly fitted or top-dose-only effect, or another doubt; inactive = no such curve, though single readings can be large or run the other way
Target sequence (P18054 whole entry, looked up): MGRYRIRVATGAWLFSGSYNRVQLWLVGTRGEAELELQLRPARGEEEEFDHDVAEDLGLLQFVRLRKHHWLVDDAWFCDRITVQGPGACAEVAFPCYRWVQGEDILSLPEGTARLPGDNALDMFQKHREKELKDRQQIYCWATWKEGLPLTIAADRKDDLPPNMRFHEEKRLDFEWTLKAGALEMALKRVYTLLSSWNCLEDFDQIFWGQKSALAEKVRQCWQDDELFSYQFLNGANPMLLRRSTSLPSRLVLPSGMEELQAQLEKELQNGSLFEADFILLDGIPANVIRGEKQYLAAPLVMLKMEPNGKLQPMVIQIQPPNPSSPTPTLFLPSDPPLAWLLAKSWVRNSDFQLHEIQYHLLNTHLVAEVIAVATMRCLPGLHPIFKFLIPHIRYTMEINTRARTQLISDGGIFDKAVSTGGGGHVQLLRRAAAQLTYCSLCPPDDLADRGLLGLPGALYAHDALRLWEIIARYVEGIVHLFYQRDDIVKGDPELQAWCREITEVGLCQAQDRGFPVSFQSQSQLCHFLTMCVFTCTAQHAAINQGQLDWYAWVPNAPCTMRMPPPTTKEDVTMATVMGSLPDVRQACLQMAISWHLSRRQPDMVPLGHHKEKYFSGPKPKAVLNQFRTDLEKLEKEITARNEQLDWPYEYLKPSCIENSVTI
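Purified human 12hLO (150 nM final) in 25 mM Hepes, 0.01% Triton X-100, pH 7.0 was preincubated 15 min at room temperature with compound. Then 40 uM arachidonic acid was added, 30 min. Hydroperoxide was read by Fe-XO absorbance ratio 573/405 nm.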
BCR signal inh – blocks chronic active B-cell receptor signaling. ABC-DLBCL IkBa-CBG/CBR reporter, luminescence ratio, 4 h. Potency, µM (highest dose often 46.1 µM), most hits filed as inhibitors. 340,000 tested, 0.05% active; active = well fitted inhibition curve with a large enough effect in the signal ratio, with a control signal flat, not every such curve was filed as active; inconclusive = small, poorly fitted or top-dose-only effect, or effect the other way, or a change in a side signal; the % refers to the signal ratio
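Cell line TMD8 (human ABC DLBCL), stably expressing tet-inducible CBG68-IkBa fusion and CBR; IMDM/0.5% FBS; cpd up to 46 uM; dox induction, 4 h, 37C/5% CO2; dual luminescence; green/red ratio; MG132 control.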
hERG WT inh – KCNH2 (human, wildtype) channel inhibition | U2OS, BacMam KCNH2, thallium flux FluxOr; hits give low values | activity change, % at 1.84 µM | 340,000 tested, 0.37% active | AID 720551;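 active = maximum activity change below -70%; inconclusive = maximum activity change between -70% and -50%; inactive = maximum activity change above -50%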
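U2OS cells were transduced with wild-type KCNH2 virus (2.03 x 10^8 / mL) for 4 h at room temperature, then cultured overnight at 37 C. Thallium flux was read with FluxOr dye. Rate constants were normalized to DMSO controls.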
KCNH2 3.1 block – inhibitors of human KCNH2 3.1 potassium channel isoform; U2OS KCNH2 3.1, thallium flux FluxOr; hits give low values; 340,000 tested, 0.95% active; AID 720553; activity change, % (tested at about 1.8 µM);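 active = maximum activity change below -70%; inconclusive = maximum activity change from -70% to -50%; inactive = maximum activity change above -50%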;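 note: thallium influx rate constant from kinetic fluorescence after stimulation buffer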
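Kinetic fluorescence (2 min after stimulation buffer) measures Tl+ influx through KCNH2 3.1 expressed by viral transduction in U2OS cells; the rate constant is normalized against DMSO controls serving as positive and negative references.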
Hits are given with their value; i = inactive; ? = inconclusive; nt = no result shown.

SMILES	LDHA inh	ClpP mod	12-LOX inh	BCR signal inh	hERG WT inh	KCNH2 3.1 block
O=C(CSc1nnc(-c2cccs2)n1-c1ccccc1)Nc1ccccc1	i	?	i	i	-114.9	-88.9
OC(CC(O)c1ccccc1)c1ccccc1 (stereo not drawn)	i	i	i	nt	i	i
O=C(CSCc1c(Cl)cccc1Cl)Nc1ccc2c(c1)OCCO2	i	16µM	i	?	i	i
Cc1ccccc1N1CCN(C(=O)c2cc3cn(C4CC4)cc3s2)CC1	nt	nt	i	nt	nt	nt
CCn1nc([N+](=O)[O-])c(C(C#N)c2nc3cc(C(F)(F)F)ccc3s2)c(Cl)c1=O (stereo not drawn)	i	i	?	?	i	i
COc1cc(C2CC(=O)N3CN(c4cccc(C)c4)CSC3=C2C#N)ccc1O (stereo not drawn)	i	nt	2µM	nt	nt	nt
O=C(O)c1cc(Cl)ccc1F	i	nt	i	nt	nt	nt
CSc1nnnn1CCn1nnnc1SC	i	i	i	i	-243.2	i
CC(NC(=O)CNC(=O)OCc1ccccc1)C(=O)NCC(=O)O (stereo not drawn)	i	nt	?	nt	nt	nt
CCc1cc2c(=O)n(Cc3ccco3)c(SCC(=O)N3CCCc4ccccc43)nc2s1	i	i	i	?	i	-77.4
Cc1ccc(CCNC(=O)Cn2c(-c3cccs3)cc3ccccc32)cc1	i	i	i	nt	nt	nt
Cc1ccc(CNC(=O)CN2NS(=O)(=O)c3ccccc3C2=O)cc1	i	i	20µM	nt	i	i
Cc1nn(-c2nc3c(c(=O)n(CC(N)=O)c(=O)n3C)n2Cc2ccccc2)c(C)c1C	-33	nt	i	nt	nt	nt
COC(=O)c1ccc(C(=O)OC)c(NC(=O)CCC(=O)O)c1	i	28µM	i	i	i	i
Cc1ccc(C)c(NC(=O)c2ccc3ccccc3n2)c1	i	35µM	i	i	i	i
CC(Sc1nnc(C(F)(F)F)n1C)C(=O)Nc1ccc(N2CCOCC2)cc1 (stereo not drawn)	i	i	i	i	-140.1	-185.6
O=C(c1cccs1)N1CCC(Oc2cccnc2)C1 (stereo not drawn)	nt	nt	i	nt	nt	nt
O=C(/C=C/c1cccnc1)c1cccc2ccccc12	i	nt	i	nt	nt	nt
CCN(CC)S(=O)(=O)c1cc(C)c(C)c(N)c1	?	nt	i	nt	nt	nt
Cn1nnc(NC(=S)NC(=O)c2cccc3ccccc23)n1	i	nt	0.63µM	i	i	i
O=C(Nc1ccc(O)c(-c2nc3ccccc3s2)c1)c1cccs1	i	28µM	i	?	i	i
CC(C)(C)c1ccc(NC(=O)N2CCN(c3ccc([N+](=O)[O-])cn3)CC2)cc1	i	nt	i	i	i	-103.4
COc1ccccc1CC(=O)Nc1ccc(Cl)cc1C(=O)O	i	nt	i	i	i	i
Cc1ccc(NC(=O)C2CCN(S(=O)(=O)c3ccc(Cl)c(C(F)(F)F)c3)CC2)nc1	i	nt	i	i	i	i
CCOC(=O)C1CCN(C(=O)c2cc3c(n2C)CCN(Cc2ccccc2)C3)CC1	nt	nt	i	nt	nt	nt
SMILES	LDHA inh	ClpP mod	12-LOX inh	BCR signal inh	hERG WT inh	KCNH2 3.1 block
O=C(NC(=S)Nc1ccc(Oc2ccccc2)cc1)c1ccc(Cl)cc1	i	i	?	?	i	i
CC(OC(=O)C1CC1)C(=O)Nc1cccc(S(=O)(=O)N2CCOCC2)c1 (stereo not drawn)	i	i	i	i	i	-134
Cc1ccc(-n2c(-c3nn(C)c(C)c3Cl)n[nH]c2=S)cc1	i	i	32µM	i	i	i
O=C(Nc1ccnn1C1CCN(CCCc2ccccc2)CC1)c1ccccc1	i	?	i	?	?	-85
Cc1[nH]c(=O)[nH]c(=O)c1CCC(=O)Nc1nccs1	i	nt	?	nt	nt	nt
Brc1ccc(-c2cn3c4ccccc4nc3n2CCCN2CCCC2)cc1	i	nt	10µM	nt	nt	nt
Cn1c(=O)c2c(ncn2CCC(=O)Nc2ccccc2C(=O)c2ccccc2)n(C)c1=O	i	nt	?	nt	nt	nt
COc1cccc(NC(=O)N2CCCC(O)(CNS(C)(=O)=O)CC2)c1 (stereo not drawn)	nt	nt	i	nt	nt	nt
O=C(CCN1C(=O)c2cccc3cccc(c23)C1=O)NCc1cccnc1	i	nt	i	i	i	i
COCc1ccc2c(c1)c(OC(C)(C)C(=O)NCCCn1ccnc1)nn2CCC(C)C	nt	nt	i	nt	nt	nt
Nc1ccccc1-c1nnc2n1CCCCC2	i	nt	i	i	-85.7	i
O=c1ccn(Cc2ccccc2)c(SCc2ccccc2)n1	i	16µM	?	nt	i	i
CCn1c(SCC(=O)Nc2ccc3c(c2)OCCO3)nnc1-c1cccs1	i	i	i	?	i	-81.4
O=C1CCCc2c1[nH]c1ccc(CN3CCCCC3)cc21	i	28.2µM	?	?	i	i
O=C(CSc1nc2ccccc2c(=O)n1Cc1ccco1)N1CCCCCC1	i	i	i	i	i	-80.5
COc1ccc(-c2cc(C(F)(F)F)nc(SCC(=O)Nc3cc(C)on3)n2)cc1OC	i	13µM	i	i	i	i
CCCn1c2ccccc2c2cnn(CC(=O)NC3CCC(C)CC3)c(=O)c21 (stereo not drawn)	i	i	i	i	i	i
Cc1[nH]n(-c2ccc(F)cc2)c(=O)c1CCC(=O)Nc1ccc(C#N)cc1	-30	nt	i	nt	nt	nt
COc1ccc2c(c1)C=C(CN1CCC(CO)(CCc3ccccc3)CC1)CO2	i	nt	i	i	i	-87.8
Cn1cc(Cl)cc1C(=O)N1CCCC(c2ccc(C(=O)O)cc2)C1 (stereo not drawn)	nt	nt	i	nt	nt	nt
CCCCCCn1nc(C(=O)OCC#N)c2ccccc2c1=O	i	nt	i	nt	nt	nt
O=S(=O)(Cc1ccccc1)N1CC(c2nnc(-c3ccncc3)o2)C2(CCOCC2)C1 (stereo not drawn)	nt	nt	i	nt	nt	nt
CC(=O)C1=C(C)N(Cc2ccc(Cl)cc2)C(=S)NC1c1cccc(Br)c1 (stereo not drawn)	nt	nt	39.8µM	nt	nt	nt
O=C1CC(c2ccc(O)c(O)c2)Oc2c1ccc(O)c2O (stereo not drawn)	i	i	35µM	i	i	i
OCCC1CN(CC(c2ccccc2)c2ccccc2)CCN1C1CCCC1 (stereo not drawn)	i	nt	i	i	i	-75.3
SMILES	LDHA inh	ClpP mod	12-LOX inh	BCR signal inh	hERG WT inh	KCNH2 3.1 block
CCOC(=O)CSC1=NC(=O)/C(=C\c2ccc(Cl)cc2)S1	i	i	45µM	?	i	i
Cc1cc(OC(=O)c2cc(Br)ccc2Cl)c([N+](=O)[O-])c(=O)[nH]1	i	i	35.5µM	i	i	i
Cc1cccc(OCCc2noc(C3CN(C(=O)CCc4ccccc4)C3)n2)c1	nt	nt	i	nt	nt	nt
O=C(CSc1ccc(F)c(F)c1)Nc1ccc2c(c1)OCCCO2	i	nt	?	nt	nt	nt
CC(CC(=O)C(C#N)C(=O)Nc1ccccc1F)c1ccc(F)cc1 (stereo not drawn)	i	nt	i	nt	nt	nt
Cc1ccc(NC(=O)NC(=O)N(C(C)C)S(C)(=O)=O)nc1	i	35µM	i	i	i	i
O=C1C=C(C2CCCCC2)C(=O)c2ccccc21	i	nt	44.7µM	nt	i	i
